Measurements as given in the supplement of paper PMC10849652.
The full data set covers some 8,800 targets. This sample favours those with a hit. About 0.5% of all pairs of compound and target were hits.

Tests used:
Assay in all cases: log2 fold change, soluble protein after heating vs DMSO (PISA); higher = thermal stabilisation; K562 lysate, 10 uM; active = over 0.2 and 3.5 SD of the protein, either way, in both replicates (recomputed)
[1] = compound: C1=CC=C(C=C1)[C@H](COC2=CC3=C(C=C2)NC(=O)N3)NC(=O)C4=CC=CN(C4=O)CC5=CC(=C(C=C5)F)F
Procedure, shortened: (§1)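 To prepare the extract, K562 pellets were dounce-homogenised in PBS pH 7.4 with 1 mM MgCl2, giving crude material at 1 mg/mL protein. This was treated with 10 μM compound for 30 min, then heated in aliquots for 3 min over 48°C-58°C before pooling and addition of NP-40 to 0.5% at 4°C. Centrifugation at 21,000xg for 90 min left soluble protein in the supernatant, which TMTpro 16plex LC-MS/MS quantified with equalised channel sums. Results are log-two fold changes in thermal stability compared with solvent controls, from duplicates.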

[2] = compound: CC1=C(SC2=C1C(=N[C@H](C3=NN=C(N32)C)CC(=O)N)C4=CC=C(C=C4)Cl)C
Procedure, shortened: as §1

[3] = compound: CC1=C2C(=CC=C1)N=C(N(C2=O)C3=CC=CC=C3C)CN4C=NC5=C(N=CN=C54)N
Procedure, shortened: as §1

[4] = compound: Cc1sc2c(c1C)C(c1ccc(Cl)cc1)=N[C@@H](CC(=O)OC(C)(C)C)c1nnc(C)n1-2
Procedure, shortened: as §1

[5] = compound: c1ccc([C@@H]2C[C@H]2NC2CCNCC2)cc1
Procedure, shortened: as §1

Measured: log2 fold change

KIF4A (UniProt O95239)
inactive: [1] -0.042 | [2] 0.012 | [3] 0.035 | [4] 0.06 | [5] 0.005

LARS (UniProt Q9P2J5)
inactive: [1] -0.02 | [2] -0.007 | [3] 0.015 | [4] 0.04 | [5] 0.077

MCCC1 (UniProt Q96RQ3)
UniProt Q96RQ3, sequence (Q96RQ3 whole entry, looked up): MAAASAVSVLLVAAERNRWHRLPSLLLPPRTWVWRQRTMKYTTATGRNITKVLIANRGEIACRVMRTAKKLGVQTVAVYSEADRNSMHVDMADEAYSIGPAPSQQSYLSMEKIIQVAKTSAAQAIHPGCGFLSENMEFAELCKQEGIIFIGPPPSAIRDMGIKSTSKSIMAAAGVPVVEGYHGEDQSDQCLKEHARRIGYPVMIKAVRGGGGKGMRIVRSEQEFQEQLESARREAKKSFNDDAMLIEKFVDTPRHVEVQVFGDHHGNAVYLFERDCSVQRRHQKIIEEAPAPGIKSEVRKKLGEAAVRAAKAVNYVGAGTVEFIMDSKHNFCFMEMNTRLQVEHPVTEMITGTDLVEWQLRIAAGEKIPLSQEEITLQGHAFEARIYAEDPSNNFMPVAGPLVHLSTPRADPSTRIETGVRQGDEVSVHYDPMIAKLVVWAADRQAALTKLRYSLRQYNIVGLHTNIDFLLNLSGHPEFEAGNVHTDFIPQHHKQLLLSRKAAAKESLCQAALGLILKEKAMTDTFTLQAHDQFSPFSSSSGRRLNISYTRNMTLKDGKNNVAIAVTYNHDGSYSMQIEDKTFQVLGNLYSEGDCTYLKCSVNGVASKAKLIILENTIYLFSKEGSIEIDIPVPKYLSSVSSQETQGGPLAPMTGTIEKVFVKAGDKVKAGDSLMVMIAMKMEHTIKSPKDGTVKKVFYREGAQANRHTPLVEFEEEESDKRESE
inactive: [1] -0.063 | [2] 0.015 | [3] 0.046 | [4] 0.002 | [5] 0.059

MAP4 (UniProt P27816)
UniProt P27816, sequence (P27816 whole entry, looked up): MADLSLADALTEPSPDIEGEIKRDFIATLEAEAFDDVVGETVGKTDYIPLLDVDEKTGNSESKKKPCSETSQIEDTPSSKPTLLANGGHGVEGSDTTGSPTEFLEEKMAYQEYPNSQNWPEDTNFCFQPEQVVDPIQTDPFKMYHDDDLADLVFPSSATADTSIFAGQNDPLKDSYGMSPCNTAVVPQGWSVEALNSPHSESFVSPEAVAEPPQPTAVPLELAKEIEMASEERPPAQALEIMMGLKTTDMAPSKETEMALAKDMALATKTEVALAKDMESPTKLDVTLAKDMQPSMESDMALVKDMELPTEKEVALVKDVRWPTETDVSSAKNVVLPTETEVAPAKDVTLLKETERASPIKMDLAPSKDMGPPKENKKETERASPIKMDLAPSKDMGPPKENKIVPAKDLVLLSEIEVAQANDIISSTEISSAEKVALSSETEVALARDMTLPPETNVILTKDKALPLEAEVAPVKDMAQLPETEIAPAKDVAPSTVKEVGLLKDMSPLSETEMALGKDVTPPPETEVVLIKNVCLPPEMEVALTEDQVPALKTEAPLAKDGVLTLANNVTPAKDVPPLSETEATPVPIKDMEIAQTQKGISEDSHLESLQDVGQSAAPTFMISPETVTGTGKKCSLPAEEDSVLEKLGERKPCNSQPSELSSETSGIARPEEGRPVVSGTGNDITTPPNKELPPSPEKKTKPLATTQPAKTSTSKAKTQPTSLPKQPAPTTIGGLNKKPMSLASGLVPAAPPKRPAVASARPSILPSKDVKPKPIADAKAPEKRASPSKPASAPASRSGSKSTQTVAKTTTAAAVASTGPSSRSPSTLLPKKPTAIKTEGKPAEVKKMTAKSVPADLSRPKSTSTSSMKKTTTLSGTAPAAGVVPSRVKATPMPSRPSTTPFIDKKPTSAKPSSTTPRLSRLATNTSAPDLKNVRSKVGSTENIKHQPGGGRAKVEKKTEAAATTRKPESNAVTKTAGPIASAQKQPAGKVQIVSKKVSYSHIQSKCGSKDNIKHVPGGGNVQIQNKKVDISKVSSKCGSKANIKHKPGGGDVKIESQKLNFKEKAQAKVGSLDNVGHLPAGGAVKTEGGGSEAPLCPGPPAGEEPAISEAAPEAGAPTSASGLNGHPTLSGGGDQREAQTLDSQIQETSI
inactive: [1] 0.027 | [2] 0.012 | [3] -0.012 | [4] -0.027 | [5] -0.043

LAP3 (UniProt P28838)
inactive: [1] -0.043 | [2] 0.021 | [3] -0.139 | [4] -0.056 | [5] -0.285

KRI1 (UniProt Q8N9T8)
inactive: [1] 0.053 | [2] 0.043 | [3] 0.027 | [4] -0.048 | [5] -0.039

MIF (UniProt P14174)
inactive: [1] 0.046 | [2] 0.022 | [3] -0.043 | [4] -0.013 | [5] -0.09

KIF11 (UniProt P52732)
inactive: [1] 0.008 | [2] -0.001 | [3] 0.006 | [4] -0.002 | [5] 0

KIF2A isoform 4 (UniProt O00139)
inactive: [1] 0.006 | [2] -0.012 | [3] 0.015 | [4] 0.012 | [5] 0.04

MAPK3 (UniProt P27361)
inactive: [1] 0.008 | [2] 0.006 | [3] -0.05 | [4] 0.036 | [5] -0.048

MARCHF6 (UniProt O60337)
UniProt O60337, sequence (O60337 whole entry, looked up): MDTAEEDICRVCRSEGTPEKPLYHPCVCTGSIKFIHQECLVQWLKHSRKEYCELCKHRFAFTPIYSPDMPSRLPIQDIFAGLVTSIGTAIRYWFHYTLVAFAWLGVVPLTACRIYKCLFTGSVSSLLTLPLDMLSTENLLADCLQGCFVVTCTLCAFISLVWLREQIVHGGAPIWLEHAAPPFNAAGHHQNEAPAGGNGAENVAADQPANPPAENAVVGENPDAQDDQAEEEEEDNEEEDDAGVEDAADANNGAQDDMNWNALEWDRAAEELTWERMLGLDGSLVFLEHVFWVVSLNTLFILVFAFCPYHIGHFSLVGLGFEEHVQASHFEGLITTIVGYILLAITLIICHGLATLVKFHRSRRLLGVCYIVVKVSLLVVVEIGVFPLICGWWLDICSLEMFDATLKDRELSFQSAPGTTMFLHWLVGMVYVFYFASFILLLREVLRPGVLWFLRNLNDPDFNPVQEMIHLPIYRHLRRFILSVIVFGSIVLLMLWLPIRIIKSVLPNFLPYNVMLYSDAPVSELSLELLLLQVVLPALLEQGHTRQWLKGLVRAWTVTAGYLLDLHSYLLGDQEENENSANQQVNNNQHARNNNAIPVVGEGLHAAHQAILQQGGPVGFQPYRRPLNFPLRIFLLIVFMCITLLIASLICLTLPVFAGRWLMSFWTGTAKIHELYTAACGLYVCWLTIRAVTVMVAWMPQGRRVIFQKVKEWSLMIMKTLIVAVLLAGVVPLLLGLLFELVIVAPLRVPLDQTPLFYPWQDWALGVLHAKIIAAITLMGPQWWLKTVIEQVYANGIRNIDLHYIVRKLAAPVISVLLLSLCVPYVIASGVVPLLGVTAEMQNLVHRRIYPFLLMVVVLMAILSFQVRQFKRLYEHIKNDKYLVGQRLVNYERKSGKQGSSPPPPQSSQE
inactive: [1] -0.269 | [2] -0.192 | [3] -0.107 | [4] -0.082 | [5] 0.029

KRR1 (UniProt Q13601)
inactive: [1] 0.019 | [2] -0.017 | [3] 0.005 | [4] 0.062 | [5] 0.035

LLGL1 (UniProt Q15334)
inactive: [1] 0.038 | [2] 0.052 | [3] 0.024 | [4] -0.056 | [5] 0.074

LIMS1 isoform 3 (UniProt P48059)
inactive: [1] -0.006 | [2] 0.006 | [3] -0.026 | [4] 0.037 | [5] -0.057

LYAR (UniProt Q9NX58)
inactive: [1] 0.051 | [2] 0.015 | [3] -0.006 | [4] 0.031 | [5] 0.11

MARK2 (UniProt E9PC69)
inactive: [1] 0.003 | [2] -0.004 | [3] 0.071 | [4] -0.043 | [5] 0.035

MLLT11 (UniProt Q13015)
inactive: [1] 0.007 | [2] -0.048 | [3] 0.109 | [4] -0.037 | [5] 0.003

MRPL35 (UniProt Q9NZE8)
inactive: [1] -0.028 | [2] -0.002 | [3] 0.331 | [4] -0.04 | [5] 0

MPZL1 (UniProt O95297)
UniProt O95297, sequence (O95297 whole entry, looked up): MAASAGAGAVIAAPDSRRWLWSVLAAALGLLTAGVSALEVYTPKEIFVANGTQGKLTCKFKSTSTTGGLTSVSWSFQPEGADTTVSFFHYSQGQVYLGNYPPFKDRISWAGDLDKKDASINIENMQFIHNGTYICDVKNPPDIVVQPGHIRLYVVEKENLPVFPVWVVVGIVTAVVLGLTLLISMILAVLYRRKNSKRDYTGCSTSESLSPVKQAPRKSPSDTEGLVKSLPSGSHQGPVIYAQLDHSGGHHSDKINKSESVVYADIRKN
inactive: [1] 0.056 | [2] 0.006 | [3] -0.068 | [4] -0.042 | [5] 0.125

LAGE3 (UniProt Q14657)
UniProt Q14657, sequence (Q14657 whole entry, looked up): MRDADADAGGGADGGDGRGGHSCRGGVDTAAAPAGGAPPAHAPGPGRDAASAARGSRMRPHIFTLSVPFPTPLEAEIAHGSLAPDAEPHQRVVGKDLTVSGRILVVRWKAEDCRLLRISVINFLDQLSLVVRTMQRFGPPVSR
inactive: [1] 0.067 | [2] -0.058 | [3] -0.087 | [4] -0.044 | [5] 0.018

LDAH isoform 2 (UniProt Q9H6V9)
inactive: [1] -0.119 | [2] 0.018 | [3] 0.001 | [4] 0.075 | [5] -0.002

KIF15 (UniProt Q9NS87)
inactive: [1] -0.008 | [2] -0.003 | [3] 0.021 | [4] -0.02 | [5] 0.013

KLHL36 (UniProt Q8N4N3)
inactive: [1] -0.072 | [2] -0.086 | [3] -0.018 | [4] -0.011 | [5] 0.074

MBLAC2 (UniProt Q68D91)
inactive: [1] -0.011 | [2] -0.005 | [3] 0.001 | [4] 0.013 | [5] -0.033

MAP4 (UniProt E7EVA0)
inactive: [1] -0.024 | [2] -0.002 | [3] 0.037 | [4] -0.018 | [5] -0.041

MAD2L2 (UniProt Q9UI95)
inactive: [1] -0.032 | [2] -0.006 | [3] -0.018 | [4] -0.085 | [5] 0.096

KSR1 (UniProt Q8IVT5)
UniProt Q8IVT5, sequence (Q8IVT5 whole entry, looked up): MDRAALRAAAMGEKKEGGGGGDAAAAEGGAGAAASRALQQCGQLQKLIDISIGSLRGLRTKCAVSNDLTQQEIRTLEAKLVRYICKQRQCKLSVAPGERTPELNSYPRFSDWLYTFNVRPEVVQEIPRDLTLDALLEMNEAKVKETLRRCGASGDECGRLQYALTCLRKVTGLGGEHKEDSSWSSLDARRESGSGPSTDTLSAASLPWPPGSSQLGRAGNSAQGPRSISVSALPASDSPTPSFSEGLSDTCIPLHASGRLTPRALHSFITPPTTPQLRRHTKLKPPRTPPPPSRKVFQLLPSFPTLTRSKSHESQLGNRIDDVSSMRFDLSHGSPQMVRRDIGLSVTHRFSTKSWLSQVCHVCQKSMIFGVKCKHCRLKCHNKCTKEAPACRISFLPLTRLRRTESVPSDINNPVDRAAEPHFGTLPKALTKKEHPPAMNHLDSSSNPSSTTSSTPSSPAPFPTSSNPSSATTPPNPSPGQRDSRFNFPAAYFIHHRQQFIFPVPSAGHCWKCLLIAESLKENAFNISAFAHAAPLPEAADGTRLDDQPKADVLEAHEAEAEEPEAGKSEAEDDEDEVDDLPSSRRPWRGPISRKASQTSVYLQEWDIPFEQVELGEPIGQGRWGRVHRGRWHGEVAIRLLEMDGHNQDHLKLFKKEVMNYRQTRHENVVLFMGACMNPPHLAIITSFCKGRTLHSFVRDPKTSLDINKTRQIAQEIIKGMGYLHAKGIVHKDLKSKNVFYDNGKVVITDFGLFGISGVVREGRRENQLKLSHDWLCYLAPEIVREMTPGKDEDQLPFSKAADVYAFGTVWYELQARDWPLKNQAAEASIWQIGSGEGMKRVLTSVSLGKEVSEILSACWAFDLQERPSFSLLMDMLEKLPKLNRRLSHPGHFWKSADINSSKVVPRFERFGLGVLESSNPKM
active: [5] 0.242
inactive: [1] -0.081 | [2] -0.024 | [3] 0.035 | [4] 0.035

MAT2B (UniProt Q9NZL9)
inactive: [1] -0.008 | [2] 0.014 | [3] -0.044 | [4] -0.003 | [5] -0.002

LSS (UniProt P48449)
inactive: [1] 0.016 | [2] -0.083 | [3] 0.014 | [4] -0.012 | [5] -0.007

LIMK1 (UniProt P53667)
inactive: [1] 0.007 | [2] -0.015 | [3] -0.07 | [4] -0.024 | [5] 0.007

LRPPRC (UniProt P42704)
inactive: [1] -0.067 | [2] 0.043 | [3] 0.049 | [4] 0.039 | [5] 0.122

MAP2K3 isoform 3 (UniProt P46734)
inactive: [1] 0.035 | [2] -0.021 | [3] -0.024 | [4] 0.043 | [5] -0.006

MED12 isoform 2 (UniProt Q93074)
inactive: [1] 0.013 | [2] -0.024 | [3] -0.019 | [4] 0.042 | [5] 0.031

MAST4 (UniProt O15021)
inactive: [1] 0.007 | [2] -0.019 | [3] -0.037 | [4] 0.023 | [5] 0

MACROD1 (UniProt Q9BQ69)
inactive: [1] 0.048 | [2] 0.022 | [3] 0.004 | [4] 0.049 | [5] 0.075

LYSMD3 (UniProt Q7Z3D4)
inactive: [1] 0.031 | [2] 0.063 | [3] 0.062 | [4] -0.096 | [5] -0.084

KIFC1 (UniProt Q9BW19)
inactive: [1] 0.046 | [2] -0.008 | [3] 0.122 | [4] 0.021 | [5] 0.029

KPNA2 (UniProt P52292)
inactive: [1] -0.016 | [2] 0.027 | [3] 0.035 | [4] 0.003 | [5] 0.06

LRWD1 (UniProt Q9UFC0)
inactive: [1] -0.027 | [2] 0.044 | [3] -0.012 | [4] 0.023 | [5] 0.039

MAP2K1 (UniProt Q02750)
inactive: [1] -0.012 | [2] 0.016 | [3] -0.047 | [4] -0.048 | [5] 0.081

KLC2 (UniProt Q9H0B6)
inactive: [1] -0.032 | [2] 0.016 | [3] 0.029 | [4] 0.003 | [5] 0.122

MGST3 (UniProt O14880)
inactive: [1] 0.003 | [2] -0.033 | [3] -0.008 | [4] -0.072 | [5] 0.056

KIF26A (UniProt Q9ULI4)
inactive: [1] 0.044 | [2] -0.011 | [3] 0.053 | [4] 0.09 | [5] -0.018

MPP5 (UniProt Q8N3R9)
inactive: [1] -0.044 | [2] 0.045 | [3] -0.006 | [4] 0.029 | [5] -0.11

MRPL19 (UniProt P49406)
inactive: [1] 0.017 | [2] -0.064 | [3] 0.011 | [4] -0.065 | [5] 0.019

KIF21A isoform 5 (UniProt Q7Z4S6)
inactive: [1] -0.023 | [2] 0.024 | [3] -0.003 | [4] 0.009 | [5] 0.118

KNSTRN (UniProt Q9Y448)
inactive: [1] 0.097 | [2] -0.057 | [3] 0 | [4] 0.002 | [5] 0.034

MCU (UniProt Q8NE86)
inactive: [1] 0.021 | [2] 0.028 | [3] -0.031 | [4] -0.023 | [5] 0.015

LSG1 (UniProt Q9H089)
inactive: [1] 0.068 | [2] 0.038 | [3] 0.084 | [4] -0.028 | [5] -0.044

MECR (UniProt Q9BV79)
inactive: [1] -0.001 | [2] 0.013 | [3] 0.047 | [4] -0.048 | [5] 0.005

MICU1 isoform 3 (UniProt Q9BPX6)
UniProt Q9BPX6, sequence (Q9BPX6 whole entry, looked up): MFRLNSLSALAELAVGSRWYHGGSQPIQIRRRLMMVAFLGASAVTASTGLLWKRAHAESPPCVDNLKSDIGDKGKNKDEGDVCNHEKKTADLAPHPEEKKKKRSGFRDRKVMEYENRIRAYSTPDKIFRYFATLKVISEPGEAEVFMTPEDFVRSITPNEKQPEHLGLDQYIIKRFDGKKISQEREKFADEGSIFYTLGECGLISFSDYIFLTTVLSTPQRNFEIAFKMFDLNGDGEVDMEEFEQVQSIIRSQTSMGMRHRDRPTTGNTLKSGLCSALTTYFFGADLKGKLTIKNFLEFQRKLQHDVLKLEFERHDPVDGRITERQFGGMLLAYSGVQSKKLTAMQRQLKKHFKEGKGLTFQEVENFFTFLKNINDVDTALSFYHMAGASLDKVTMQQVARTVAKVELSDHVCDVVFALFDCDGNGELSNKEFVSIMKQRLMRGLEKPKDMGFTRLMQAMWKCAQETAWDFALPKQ
inactive: [1] -0.018 | [2] 0.027 | [3] -0.035 | [4] -0.043 | [5] 0.196

MOCS1 isoform 8 (UniProt Q9NZB8)
inactive: [1] -0.061 | [2] -0.044 | [3] 0.058 | [4] -0.017 | [5] 0.067

MAP2K2 (UniProt P36507)
UniProt P36507, sequence (P36507 whole entry, looked up): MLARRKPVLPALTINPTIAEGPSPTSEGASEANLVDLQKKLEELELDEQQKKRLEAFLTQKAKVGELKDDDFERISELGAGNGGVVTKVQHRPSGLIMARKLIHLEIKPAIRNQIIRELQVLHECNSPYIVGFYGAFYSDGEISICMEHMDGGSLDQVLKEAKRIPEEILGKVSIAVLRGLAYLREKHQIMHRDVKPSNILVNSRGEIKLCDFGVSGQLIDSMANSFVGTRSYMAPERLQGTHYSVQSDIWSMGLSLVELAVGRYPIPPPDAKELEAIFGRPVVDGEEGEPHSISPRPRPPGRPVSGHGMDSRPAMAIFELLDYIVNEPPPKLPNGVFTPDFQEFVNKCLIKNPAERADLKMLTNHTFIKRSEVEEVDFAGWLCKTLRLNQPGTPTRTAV
inactive: [1] -0.04 | [2] 0.022 | [3] -0.047 | [4] -0.068 | [5] 0.064
